The nature of experiment [1]: A CellTox Green Cytotoxicity Assay to monitor cytotoxicity in HepG2 cells - 8 hour (AID 1224890). Further: nearly all actives have a fitted effect of over 45% in size. The method, boiled down:
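HepG2 cells were seeded together with the CellTox Green dye at 600 cells/well, left 5 h at 37 C/5% CO2, then given compounds in DMSO. Fluorescence from dye bound to dead-cell DNA was read repeatedly over 40 h of treatment at 37 C.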

The nature of experiment [2]: qHTS assay to identify small molecule antagonists of the estrogen receptor alpha (ER-alpha) signaling pathway using the BG1 cell line in the presence of 0.1 nM 17-beta-estradiol - cell viability counter screen (AID 1259241). Further: nearly all actives have a fitted effect of over 40% in size. The method, boiled down: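 CellTiter-Fluor read (30 min, 37C) on ER-alpha/ERE-luc VM7Luc4E2 cells; 22 hr compound treatment; agonist 0.1 nM E2 final; same-well multiplex.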

Experiment [3] is described as follows: qHTS assay to identify small molecule antagonists of the androgen receptor (AR) signaling pathway using the MDA cell line in the presence of 0.5 nM R1881 - cell viability counter screen (AID 1259242). Further: nearly all actives have a fitted effect of over 45% in size. The method, boiled down: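 MDA-kb2 cells (human breast carcinoma, stably carrying MMTV-luciferase reporter) were exposed to compounds with 0.5 nM R1881 (final) for 16 hr at 37C, 0% CO2; viability then read as live-cell protease fluorescence (CellTiter-Fluor, 30 min) in the same wells.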
For orientation: qHTS replaces the single test concentration by a dilution series.

The target in experiment [4] is Estrogen receptor (Homo sapiens) (UniProt P03372). The experiment in a line: qHTS assay to identify small molecule antagonists of the estrogen receptor alpha (ER-alpha) signaling pathway using the BG1 cell line in the presence of 0.1 nM 17-beta-estradiol (AID 1259244). Further: nearly all actives have a fitted effect of over 50% in size. In outline:
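VM7Luc4E2 cells (endogenous full-length ER-alpha, stable 4xERE-luciferase) were grown 5 days in phenol red-free medium with charcoal-stripped FBS, then exposed 22 h at 37C to compounds plus 0.1 nM (final) 17beta-estradiol; ONE-Glo luminescence read-out.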

The nature of experiment [5]: qHTS assay to identify small molecule HDAC inhibitors (AID 1259364). Further: top concentration of the series differs between compounds; nearly all actives have a fitted effect of over 45% in size. The method, boiled down: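 Wild-type HCT-116 cells were plated overnight, exposed to compounds for 2 h at 37 °C, then given HDAC-Glo class I/II luminogenic reagent for 30 min at room temperature before luminescence was read.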
Experiment [6] in a line: qHTS assay to identify small molecule agonists of the sonic hedgehog signaling (Shh) pathway - cell viability counter screen (AID 1259366). Further: nearly all actives have a fitted effect of over 50% in size. The method, boiled down: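 Fluorescence from CellTiter-Fluor reports live cells in this counter screen. NIH/3T3-derived Gli1-Luc reporter cells receive test compounds for 24hr at 37C; reagent goes in at 23hr.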
A short description of experiment [7]: qHTS assay to identify small molecule antagonists of the sonic hedgehog signaling (Shh) pathway - cell viability counter screen (AID 1259367). Further: nearly all actives have a fitted effect of over 55% in size. In outline:
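NIH/3T3-derived Gli1-Luc reporter cells (2,000 per well) rested 4 hr at 37 C, then received DMSO compounds plus conditioned medium. After 23 hr of treatment, CellTiter-Fluor was added for 1 hr at 37C and fluorescence read.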

A short description of experiment [8]: qHTS assay to identify small molecule agonists of the sonic hedgehog signaling (Shh) pathway (AID 1259368; calls by dose curve; further: series mostly up to about 92 µM; nearly all actives have a fitted effect of over 15% in size). The method, boiled down: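 NIH/3T3-derived 3T3Gli1-Luc cells carrying a stably integrated Gli1 response element–firefly luciferase reporter were plated, left 4 hr at 37 C, then given compounds in DMSO for 24 hr. Luminescence was read 30 min after adding luciferase reagent.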

Experiment [9] in a line: qHTS assay to identify small molecule antagonists of the sonic hedgehog signaling (Shh) pathway (AID 1259369; calls by dose curve; further: nearly all actives have a fitted effect of over 45% in size; further: potency means the concentration at half of the fitted maximal effect). The method, boiled down: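 NIH/3T3-derived 3T3Gli1-Luc cells with stably integrated Gli1-Luc reporter were preincubated 4hr at 37 C, then given compounds in DMSO plus Shh conditioned medium and incubated 24hr. Firefly luciferase luminescence read after 30min reagent at room temperature.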

Experiment [10] deals with Estrogen receptor beta (Homo sapiens) (UniProt Q92731). Description: qHTS assay to identify small molecule agonists of the estrogen receptor beta (ER-beta) signaling pathway (AID 1259377; active means well fitted activation curve with a large enough effect in the signal ratio in the repeat runs, not every such curve was filed as active; the % refers to the signal ratio). In outline:
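Screening used GripTite ER-beta-UAS-bla cells held in 2% charcoal-stripped FBS medium. After overnight (16 hr) compound incubation at 37C, beta-lactamase activity was detected with a FRET substrate by fluorescence.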

Experiment [11] has the same target. Description: qHTS assay to identify small molecule antagonists of the estrogen receptor beta (ER-beta) signaling pathway (AID 1259378; active means well fitted inhibition curve with a large enough effect in the signal ratio in the repeat runs, not every such curve was filed as active; the % refers to the signal ratio). In outline: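 ER-beta-UAS-bla HEK293T (GripTite) cells in 2% charcoal-stripped FBS medium were preincubated 6 hr at 37C, dosed with compound, then stimulated with 1 nM E2 (final) for 16 hr; beta-lactamase reporter read by B/G FRET fluorescence after 2 hr substrate loading.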

The nature of experiment [12]: qHTS assay to identify small molecule agonists of the estrogen receptor beta (ER-beta) signaling pathway - cell viability counter screen (AID 1259380). Further: nearly all actives have a fitted effect of over 30% in size. The method, boiled down: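 ER-beta-UAS-bla HEK293T cells in medium with 2% charcoal-stripped FBS were preincubated 6 hr at 37C, dosed with compound in DMSO for 16 hr, then after the bla read, CellTiter-Glo was added for 30 min at room temperature; luminescence recorded.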

Experiment [13] can be described thus: qHTS assay to identify small molecule antagonists of the estrogen receptor beta (ER-beta) signaling pathway - cell viability counter screen (AID 1259382). Further: series mostly up to about 92 µM; nearly all actives have a fitted effect of over 55% in size. In outline: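 ER-beta-UAS-bla HEK293T cells (2,000/well, 2% charcoal-stripped FBS) were pre-incubated 6 hr at 37C, then given compound plus 1nM final 17-beta-estradiol for 16 hr. Viability was read in the same wells by CellTiter-Glo luminescence after 30 min at room temperature.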

Experiment [14] deals with Estrogen receptor (Homo sapiens) (UniProt P03372). Description: qHTS assay to identify small molecule agonists of the estrogen receptor alpha (ER-alpha) signaling pathway in the presence of an antagonist (AID 1259383; calls by dose curve; further: top concentration of the series differs between compounds; nearly all actives have a fitted effect of over 15% in size). In outline: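 VM7Luc4E2 cells (endogenous full-length ER-alpha, 4×ERE-luciferase) were precultured 5 days in phenol red-free medium with 10% charcoal-stripped FBS, given 10.0nM ICI-182,780 (final), then treated with compounds at 15 concentrations for 22hr at 37C; luminescence read with ONE-Glo.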
Sequence of Estrogen receptor (Homo sapiens) (P03372 whole entry, looked up): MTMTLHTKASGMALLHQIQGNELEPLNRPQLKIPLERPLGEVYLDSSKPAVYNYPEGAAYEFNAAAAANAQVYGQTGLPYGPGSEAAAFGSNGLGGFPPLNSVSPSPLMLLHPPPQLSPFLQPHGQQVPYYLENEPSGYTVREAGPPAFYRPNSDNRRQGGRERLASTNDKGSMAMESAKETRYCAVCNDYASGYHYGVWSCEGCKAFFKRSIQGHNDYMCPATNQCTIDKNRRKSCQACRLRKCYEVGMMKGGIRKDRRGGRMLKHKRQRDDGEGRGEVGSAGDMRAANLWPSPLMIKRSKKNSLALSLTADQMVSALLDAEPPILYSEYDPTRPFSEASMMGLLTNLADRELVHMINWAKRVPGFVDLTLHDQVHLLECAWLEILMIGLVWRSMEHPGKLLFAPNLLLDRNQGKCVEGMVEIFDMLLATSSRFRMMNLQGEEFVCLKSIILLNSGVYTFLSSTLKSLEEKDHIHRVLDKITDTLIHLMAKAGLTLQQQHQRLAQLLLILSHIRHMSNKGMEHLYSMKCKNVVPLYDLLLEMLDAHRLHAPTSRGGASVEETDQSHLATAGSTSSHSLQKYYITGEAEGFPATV

Experiment [15] can be described thus: qHTS assay to identify small molecule agonists or antagonists of the thyroid stimulating hormone receptor (TSHR) signaling pathway - wild type cell line counter screen (AID 1259384; calls by dose curve). The method, boiled down: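 Wild-type HEK293 cells were plated 18 h at 37 C/5% CO2, pin-dosed with compound plus Ro20-1724 medium, held 30 min at room temperature, then given cAMP-d2 and anti-cAMP-cryptate; fluorescence was read after 1 h. Fifteen concentrations, triplicate.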

Experiment [16] has as its target Thyrotropin receptor (Homo sapiens) (UniProt P16473). The experiment in a line: qHTS assay to identify small molecule antagonists of the thyroid stimulating hormone receptor (TSHR) signaling pathway (AID 1259385; calls by dose curve; further: nearly all actives have a fitted effect of over 20% in size). The method, boiled down: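 TSHR-HEK293 cells were plated and held 18 h at 37C/5% CO2, then given compound plus Ro20-1724 and stimulated with TSH at 1.5 ng/mL final. After 30 min at room temperature, cAMP was detected with cAMP-d2/anti-cAMP-cryptate (1 h) by fluorescence.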

The target in experiment [17] is Androgen receptor (Homo sapiens) (UniProt P10275). Description: qHTS assay to identify small molecule antagonists of the androgen receptor (AR) signaling pathway using the MDA cell line in the presence of 0.5 nM R1881 (AID 1259243). Further: nearly all actives have a fitted effect of over 50% in size. In outline:
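MDA-kb2 human breast carcinoma cells carrying an MMTV-luciferase reporter (AR- and GR-responsive) were plated, rested 5 hr at 37C, dosed with compounds, then stimulated with 0.5 nM R1881 (final) for 16 hr; luminescence was read after ONE-Glo.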

A short description of experiment [18]: qHTS assay to identify small molecule HDAC inhibitors - cell viability counter screen (AID 1259365). Further: series mostly up to about 92 µM; nearly all actives have a fitted effect of over 50% in size. In outline: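 To flag cytotoxic hits, 1,500 wild-type HCT-116 cells per well, plated the day before, receive test compounds for 2hr at 37 C before CellTiter-Glo reagent and a luminescence read.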
The nature of experiment [19]: qHTS assay to identify small molecule phospholipidosis (PLD) inducers (AID 1259344; active means well fitted curve in the direction sought with a large enough effect; an effect the other way counts as inactive or inconclusive). The method, boiled down:
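HepG2 cells on collagen I, attached 4 h at 37 C, were co-treated with compound and LipidTOX Red dye for 24 h at 37 C, then fixed with paraformaldehyde plus Hoechst 33342 and imaged by high-content microscopy for phospholipid accumulation.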

The nature of experiment [20]: qHTS assay to identify small molecule agonists of the androgen receptor (AR) signaling pathway in the presence of an antagonist - cell viability counter screen (AID 1259379). Further: series mostly up to about 92 µM; nearly all actives have a fitted effect of over 25% in size. The method, boiled down:
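MDA-kb2 human breast carcinoma cells (stable MMTV-luciferase, AR/GR responsive) were seeded 3,000 cells/well, pre-incubated 5 hr at 37C without CO2, then given 3.0uM nilutamide and compounds at 15 concentrations for 16 hr. Viability was read by CellTiter-Fluor fluorescence.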

Several values for one entry are separate records, joined by “and”; a condition that tells them apart may be missing. Identical values can stand only once. Results filed as inconclusive are left out. More than one record can exist for a structure, and the calls need not agree. Activity calls are given as the source filed them. Unless noted, the call rests on the fitted dose curve; in most records, active means well fitted curve in the direction sought with a large enough effect in the repeat runs; inconclusive means weak or mixed curves; inactive means no such curve, though single readings can be large; an effect the other way counts as inactive or inconclusive.

Sequence of Thyrotropin receptor (Homo sapiens) (P16473 whole entry, looked up): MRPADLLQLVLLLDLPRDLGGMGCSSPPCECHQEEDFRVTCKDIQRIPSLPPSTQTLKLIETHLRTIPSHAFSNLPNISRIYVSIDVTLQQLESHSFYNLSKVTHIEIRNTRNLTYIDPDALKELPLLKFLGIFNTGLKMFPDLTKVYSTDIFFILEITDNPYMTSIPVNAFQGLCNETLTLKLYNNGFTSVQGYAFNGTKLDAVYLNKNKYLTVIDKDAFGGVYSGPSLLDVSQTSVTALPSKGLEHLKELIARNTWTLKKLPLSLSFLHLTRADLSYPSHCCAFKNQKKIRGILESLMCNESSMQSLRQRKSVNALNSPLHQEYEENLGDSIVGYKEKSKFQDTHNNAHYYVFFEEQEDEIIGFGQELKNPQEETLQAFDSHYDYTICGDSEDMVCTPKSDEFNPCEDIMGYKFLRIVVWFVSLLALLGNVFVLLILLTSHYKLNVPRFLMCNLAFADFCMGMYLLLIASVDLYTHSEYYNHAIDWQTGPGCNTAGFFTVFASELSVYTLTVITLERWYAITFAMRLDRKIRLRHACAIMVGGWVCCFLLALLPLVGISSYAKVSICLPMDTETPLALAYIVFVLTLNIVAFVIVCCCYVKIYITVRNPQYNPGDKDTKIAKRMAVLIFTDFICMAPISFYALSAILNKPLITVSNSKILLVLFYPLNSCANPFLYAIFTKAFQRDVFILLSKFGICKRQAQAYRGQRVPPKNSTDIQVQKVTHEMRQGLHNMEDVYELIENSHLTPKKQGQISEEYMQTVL
Sequence of Androgen receptor (Homo sapiens) (P10275 whole entry, looked up): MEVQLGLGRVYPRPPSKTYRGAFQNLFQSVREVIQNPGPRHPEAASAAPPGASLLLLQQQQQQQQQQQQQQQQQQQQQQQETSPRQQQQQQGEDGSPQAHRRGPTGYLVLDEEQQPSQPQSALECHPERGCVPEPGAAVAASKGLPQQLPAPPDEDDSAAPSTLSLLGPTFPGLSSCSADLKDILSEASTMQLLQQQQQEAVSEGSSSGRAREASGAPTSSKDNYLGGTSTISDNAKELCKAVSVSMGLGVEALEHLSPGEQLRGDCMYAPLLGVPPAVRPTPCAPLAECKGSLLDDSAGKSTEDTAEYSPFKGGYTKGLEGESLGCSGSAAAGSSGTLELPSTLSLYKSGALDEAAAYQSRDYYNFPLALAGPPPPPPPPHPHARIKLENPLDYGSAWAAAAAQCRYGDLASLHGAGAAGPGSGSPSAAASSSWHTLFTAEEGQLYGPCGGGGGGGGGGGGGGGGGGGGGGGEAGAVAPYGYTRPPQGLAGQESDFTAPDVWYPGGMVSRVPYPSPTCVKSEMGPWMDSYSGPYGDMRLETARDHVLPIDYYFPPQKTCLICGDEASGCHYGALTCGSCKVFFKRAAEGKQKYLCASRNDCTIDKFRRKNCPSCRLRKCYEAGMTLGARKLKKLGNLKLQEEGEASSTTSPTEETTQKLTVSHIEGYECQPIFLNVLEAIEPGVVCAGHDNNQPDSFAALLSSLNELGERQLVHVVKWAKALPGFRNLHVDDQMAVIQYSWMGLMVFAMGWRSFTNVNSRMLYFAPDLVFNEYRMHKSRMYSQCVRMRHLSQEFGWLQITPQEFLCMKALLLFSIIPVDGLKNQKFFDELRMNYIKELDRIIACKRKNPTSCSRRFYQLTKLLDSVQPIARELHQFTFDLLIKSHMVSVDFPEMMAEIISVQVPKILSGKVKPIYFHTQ
Sequence of Estrogen receptor beta (Homo sapiens) (Q92731 whole entry, looked up): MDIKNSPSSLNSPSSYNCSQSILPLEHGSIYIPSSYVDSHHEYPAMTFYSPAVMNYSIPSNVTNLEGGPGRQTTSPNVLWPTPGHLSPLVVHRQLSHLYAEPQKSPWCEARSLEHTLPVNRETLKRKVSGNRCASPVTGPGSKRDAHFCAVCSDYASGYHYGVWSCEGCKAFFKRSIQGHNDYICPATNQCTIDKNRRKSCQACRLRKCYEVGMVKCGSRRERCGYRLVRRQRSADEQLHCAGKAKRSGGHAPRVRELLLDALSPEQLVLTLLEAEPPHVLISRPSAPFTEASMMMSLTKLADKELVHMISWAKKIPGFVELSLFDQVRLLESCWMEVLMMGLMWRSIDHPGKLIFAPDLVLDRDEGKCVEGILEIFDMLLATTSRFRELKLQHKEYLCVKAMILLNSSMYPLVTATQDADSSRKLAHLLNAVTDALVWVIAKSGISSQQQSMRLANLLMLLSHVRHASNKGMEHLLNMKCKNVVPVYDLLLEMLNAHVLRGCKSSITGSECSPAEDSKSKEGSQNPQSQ

As to `CCCCCCCCCCCCOCC1CO1` (stereo unspecified), the Potency entry in experiment [1], in [2], in experiment [3], in [4], in [5] and in experiment [6] was “inactive” throughout. For the same compound, the Potency result in experiment [7], in experiment [9], in [10], in experiment [11], in [12] and in experiment [13] was “inactive” each time. In addition, in [14], the Potency result is “inactive”. Also, the compound was classed as inactive in [8], in experiment [15] and in [16].
As for `C=C(C)C(=O)OCCCCCC`, the Potency entry in experiment [1], in [2], in experiment [3], in experiment [4], in [5] and in experiment [6] was “inactive” each time. The Potency result in experiment [7], in [9], in [12], in experiment [13] and in [14] was “inactive” throughout. For the same compound, the call in experiment [8], in experiment [15] and in experiment [16] was inactive.
On to `CCCCC(CC)COC(=O)/C=C\C(=O)OCC(CC)CCCC` (stereo unspecified), for which the Potency entry in experiment [1], in experiment [3], in [5], in experiment [6], in experiment [7] and in experiment [9] was “inactive” each time. Moreover, the Potency result in experiment [10], in experiment [11], in experiment [12] and in [13] was “inactive” in each case. Besides, the outcome in experiment [17], in experiment [18], in [8], in [15] and in experiment [16] was inactive.
On to `Cc1cc(O)cc(C)c1Cl`, for which the Potency entry in experiment [1], in experiment [2], in [3], in experiment [5], in experiment [6] and in experiment [7] was “inactive” each time. Further, the Potency result in experiment [10], in experiment [11], in experiment [20], in experiment [12] and in [13] was “inactive” each time. The compound was classed as inactive in experiment [19], in [18], in experiment [8], in [15] and in experiment [16]. Also, in [9], the Potency is 3.06 µM (active).
As for `OCC#CCO`, the Potency entry in experiment [1], in [2], in experiment [3], in [5], in experiment [6] and in [7] was “inactive” in each case. In addition, the Potency result in [9], in experiment [10], in [11], in [20], in [12] and in experiment [13] was “inactive” in each case. In addition, the call in experiment [18], in experiment [8], in experiment [15] and in [16] was inactive.
In the case of `COCC(=O)O`, the Potency entry in [1], in [2], in experiment [3], in experiment [4], in [5] and in experiment [6] was “inactive” in each case. Further, the Potency result in experiment [7], in experiment [10], in experiment [11], in experiment [12], in experiment [13] and in experiment [14] was “inactive” in each case. Besides, the call in [8], in experiment [15] and in experiment [16] was inactive. The Potency in experiment [9] is 1.25 µM (active) and inactive.
In the case of `O=C(O)c1cc(-c2ccccc2)nc2ccccc12`, the Potency entry in experiment [1], in [3], in [6], in experiment [7], in experiment [9] and in experiment [20] was “inactive” throughout. Moreover, the Potency result in experiment [12] and in experiment [13] was “inactive” throughout. Also, the result in [17], in experiment [19], in experiment [8], in experiment [15] and in experiment [16] was inactive.
Take `Oc1ccc2ccccc2c1`: the Potency result in experiment [1], in experiment [2], in experiment [3], in experiment [5], in experiment [6] and in experiment [7] was “inactive” each time. Moreover, the Potency entry in [20], in experiment [12] and in experiment [13] was “inactive” in each case. Also, the compound was called inactive in experiment [18], in experiment [8], in [15] and in [16]. The Potency in experiment [9] was 5.58 µM (active) and 9.69 µM (active).
With `C[C@@H](O)[C@H]1C(=O)N2C(C(=O)O)=C(S[C@@H]3CN[C@H](C(=O)N(C)C)C3)[C@H](C)[C@H]12`, the Potency result in experiment [1], in [2], in experiment [3], in experiment [5], in experiment [6] and in experiment [7] was “inactive” in each case. Moreover, the Potency result in experiment [9], in [10], in experiment [11], in [12] and in [13] was “inactive” each time. The result in [19], in experiment [8], in experiment [15] and in experiment [16] was inactive.

The values are drawn from PubChem BioAssay (Tox21).
